Drawing on ChEMBL document CHEMBL1961873, “Compounds: GSK PKIS; Assays: Nanosyn kinase panel” (2012), this text covers inhibition for 5 compounds.

Broadly, the inhibition is the change of the read-out against control, counted positive when it falls.

Test [1] concerns the target T1, Serine/threonine-protein kinase Nek9 (Homo sapiens) (UniProt Q8TD19).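 Further: each value is a mean percent inhibition of NEK9.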
T1 sequence (whole entry): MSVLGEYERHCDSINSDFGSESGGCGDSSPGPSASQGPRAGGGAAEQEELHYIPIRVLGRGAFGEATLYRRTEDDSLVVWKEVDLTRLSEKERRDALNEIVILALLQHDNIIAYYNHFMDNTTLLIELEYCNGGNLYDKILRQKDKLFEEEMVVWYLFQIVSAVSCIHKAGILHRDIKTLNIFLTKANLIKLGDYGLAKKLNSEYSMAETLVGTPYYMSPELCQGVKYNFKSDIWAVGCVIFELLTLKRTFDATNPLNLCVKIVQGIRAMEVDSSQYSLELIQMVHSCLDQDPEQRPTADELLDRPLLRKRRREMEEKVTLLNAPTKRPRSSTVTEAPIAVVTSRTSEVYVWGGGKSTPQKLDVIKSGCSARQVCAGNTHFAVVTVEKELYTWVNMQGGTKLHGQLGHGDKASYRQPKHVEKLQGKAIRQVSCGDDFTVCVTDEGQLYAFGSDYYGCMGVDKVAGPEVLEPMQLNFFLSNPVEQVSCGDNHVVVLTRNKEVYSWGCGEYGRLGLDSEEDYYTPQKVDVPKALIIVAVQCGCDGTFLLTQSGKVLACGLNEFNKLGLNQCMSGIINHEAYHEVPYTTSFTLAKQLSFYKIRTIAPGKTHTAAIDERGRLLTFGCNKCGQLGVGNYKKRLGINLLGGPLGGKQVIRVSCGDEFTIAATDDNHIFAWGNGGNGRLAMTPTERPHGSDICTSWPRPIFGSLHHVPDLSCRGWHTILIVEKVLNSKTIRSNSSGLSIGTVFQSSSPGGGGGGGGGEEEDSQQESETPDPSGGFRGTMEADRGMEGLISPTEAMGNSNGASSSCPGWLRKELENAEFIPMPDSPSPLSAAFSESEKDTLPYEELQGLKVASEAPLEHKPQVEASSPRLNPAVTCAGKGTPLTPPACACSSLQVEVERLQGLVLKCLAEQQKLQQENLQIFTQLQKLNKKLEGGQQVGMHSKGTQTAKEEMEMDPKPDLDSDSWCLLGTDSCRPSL
To be noted: at 1 µM.

For test [2], the target named is Serine/threonine-protein kinase PLK1 (Homo sapiens) (UniProt P53350). Conditions: at 0.1 µM.
Test [3] has the same target. To be noted: at 1 µM.
Test [4] concerns the target T2, Dual specificity protein kinase TTK (Homo sapiens) (UniProt P33981).
T2 sequence (whole entry): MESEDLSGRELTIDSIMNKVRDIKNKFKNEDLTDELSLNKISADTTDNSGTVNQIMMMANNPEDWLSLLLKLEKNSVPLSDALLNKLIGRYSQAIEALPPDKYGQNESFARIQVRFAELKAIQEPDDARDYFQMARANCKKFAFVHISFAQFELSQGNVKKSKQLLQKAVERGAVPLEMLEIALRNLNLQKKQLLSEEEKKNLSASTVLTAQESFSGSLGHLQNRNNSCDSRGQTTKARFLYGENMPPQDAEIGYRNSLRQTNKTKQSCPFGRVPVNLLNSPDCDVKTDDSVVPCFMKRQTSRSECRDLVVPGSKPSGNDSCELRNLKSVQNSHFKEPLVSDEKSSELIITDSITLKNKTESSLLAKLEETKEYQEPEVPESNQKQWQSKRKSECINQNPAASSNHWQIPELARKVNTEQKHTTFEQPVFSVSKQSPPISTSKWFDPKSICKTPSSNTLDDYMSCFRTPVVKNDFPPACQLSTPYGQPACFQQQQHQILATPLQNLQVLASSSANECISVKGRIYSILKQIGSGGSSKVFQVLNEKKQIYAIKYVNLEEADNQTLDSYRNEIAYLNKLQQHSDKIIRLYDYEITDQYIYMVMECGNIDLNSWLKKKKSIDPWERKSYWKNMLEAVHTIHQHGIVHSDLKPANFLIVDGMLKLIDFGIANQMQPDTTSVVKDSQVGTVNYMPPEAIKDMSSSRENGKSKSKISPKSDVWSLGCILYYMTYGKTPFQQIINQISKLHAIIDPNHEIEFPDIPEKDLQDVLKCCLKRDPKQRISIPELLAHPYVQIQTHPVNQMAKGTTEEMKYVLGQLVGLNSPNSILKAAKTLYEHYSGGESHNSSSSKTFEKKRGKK
Conditions: at 0.1 µM.

The subject of test [5] is T3, Receptor-type tyrosine-protein kinase FLT3 (Homo sapiens), P36888 [D835Y].
T3 sequence (whole entry): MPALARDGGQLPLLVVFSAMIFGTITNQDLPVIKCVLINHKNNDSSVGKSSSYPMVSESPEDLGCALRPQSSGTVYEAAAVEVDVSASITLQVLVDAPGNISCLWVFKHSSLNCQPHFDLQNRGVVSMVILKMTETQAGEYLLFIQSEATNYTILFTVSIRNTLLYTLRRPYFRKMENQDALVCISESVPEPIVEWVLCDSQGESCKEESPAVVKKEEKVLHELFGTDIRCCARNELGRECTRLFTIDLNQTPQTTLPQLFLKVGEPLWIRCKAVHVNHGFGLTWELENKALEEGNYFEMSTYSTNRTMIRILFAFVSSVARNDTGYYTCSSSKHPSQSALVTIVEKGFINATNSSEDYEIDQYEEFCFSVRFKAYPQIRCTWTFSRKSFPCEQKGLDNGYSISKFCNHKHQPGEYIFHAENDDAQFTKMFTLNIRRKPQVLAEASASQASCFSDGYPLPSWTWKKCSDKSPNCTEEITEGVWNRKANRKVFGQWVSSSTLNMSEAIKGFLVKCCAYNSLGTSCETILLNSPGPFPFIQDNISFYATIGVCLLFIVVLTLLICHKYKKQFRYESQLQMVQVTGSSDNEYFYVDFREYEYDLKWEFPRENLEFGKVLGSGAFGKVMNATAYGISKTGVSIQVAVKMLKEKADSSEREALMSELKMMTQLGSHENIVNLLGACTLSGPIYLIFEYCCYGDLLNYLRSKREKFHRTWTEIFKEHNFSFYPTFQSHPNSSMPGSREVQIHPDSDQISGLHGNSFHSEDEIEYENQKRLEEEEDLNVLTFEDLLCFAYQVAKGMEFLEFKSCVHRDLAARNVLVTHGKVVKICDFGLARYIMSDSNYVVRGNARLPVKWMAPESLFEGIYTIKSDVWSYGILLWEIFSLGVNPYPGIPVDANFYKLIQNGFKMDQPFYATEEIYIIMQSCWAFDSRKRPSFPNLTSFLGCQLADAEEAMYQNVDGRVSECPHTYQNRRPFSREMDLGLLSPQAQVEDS
To be noted: at 1 µM.

The target in test [6] is Vascular endothelial growth factor receptor 3 (Homo sapiens) (UniProt P35916). To be noted: at 0.1 µM.
For test [7] the target is unchanged. To be noted: at 1 µM.
Test [8] concerns the target Macrophage colony-stimulating factor 1 receptor (Homo sapiens) (UniProt P07333). Conditions: at 0.1 µM.
For test [9] the target is unchanged. To be noted: at 1 µM.
Test [10] has as its target Tyrosine-protein kinase Fyn (Homo sapiens) (UniProt P06241). Conditions: at 0.1 µM.
Test [11] shares this target. Conditions: at 1 µM.
The target in test [12] is Tyrosine-protein kinase HCK (Homo sapiens) (UniProt P08631). To be noted: at 0.1 µM.
Test [13] has the same target. To be noted: at 1 µM.
Test [14] addresses Insulin-like growth factor 1 receptor (Homo sapiens) (UniProt P08069). To be noted: at 0.1 µM.
For test [15] the target is unchanged. To be noted: at 1 µM.
The target in test [16] is Insulin receptor (Homo sapiens) (UniProt P06213). Conditions: at 0.1 µM.
Test [17] shares this target. To be noted: at 1 µM.
Test [18] deals with Insulin receptor-related protein (Homo sapiens) (UniProt P14616). Conditions: at 0.1 µM.
Test [19] has the same target. To be noted: at 1 µM.
Test [20] concerns the target T4, Tyrosine-protein kinase ITK/TSK (Homo sapiens) (UniProt Q08881).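 Further: mean percent inhibition of ITK from the GSK PKIS screen.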
T4 sequence (whole entry): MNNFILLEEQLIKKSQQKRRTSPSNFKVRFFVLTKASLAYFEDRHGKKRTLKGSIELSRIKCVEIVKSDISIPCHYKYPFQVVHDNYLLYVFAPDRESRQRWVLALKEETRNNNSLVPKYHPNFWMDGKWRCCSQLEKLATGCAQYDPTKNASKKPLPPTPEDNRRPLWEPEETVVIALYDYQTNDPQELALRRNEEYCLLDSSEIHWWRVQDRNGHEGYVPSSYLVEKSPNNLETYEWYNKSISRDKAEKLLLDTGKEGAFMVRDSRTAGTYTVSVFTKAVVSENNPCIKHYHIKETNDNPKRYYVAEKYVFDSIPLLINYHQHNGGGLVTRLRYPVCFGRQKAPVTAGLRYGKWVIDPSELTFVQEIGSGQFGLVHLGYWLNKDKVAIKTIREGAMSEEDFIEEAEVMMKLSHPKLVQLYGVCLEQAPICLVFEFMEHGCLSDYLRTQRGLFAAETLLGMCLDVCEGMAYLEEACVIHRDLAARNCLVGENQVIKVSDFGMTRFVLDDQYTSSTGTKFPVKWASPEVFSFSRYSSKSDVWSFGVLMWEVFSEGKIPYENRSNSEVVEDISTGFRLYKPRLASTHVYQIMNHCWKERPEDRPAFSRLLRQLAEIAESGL
To be noted: at 0.1 µM.

SMILES strings stand for the structures.

Insulin receptor (Homo sapiens), sequence (P06213 28-758 limits assumed): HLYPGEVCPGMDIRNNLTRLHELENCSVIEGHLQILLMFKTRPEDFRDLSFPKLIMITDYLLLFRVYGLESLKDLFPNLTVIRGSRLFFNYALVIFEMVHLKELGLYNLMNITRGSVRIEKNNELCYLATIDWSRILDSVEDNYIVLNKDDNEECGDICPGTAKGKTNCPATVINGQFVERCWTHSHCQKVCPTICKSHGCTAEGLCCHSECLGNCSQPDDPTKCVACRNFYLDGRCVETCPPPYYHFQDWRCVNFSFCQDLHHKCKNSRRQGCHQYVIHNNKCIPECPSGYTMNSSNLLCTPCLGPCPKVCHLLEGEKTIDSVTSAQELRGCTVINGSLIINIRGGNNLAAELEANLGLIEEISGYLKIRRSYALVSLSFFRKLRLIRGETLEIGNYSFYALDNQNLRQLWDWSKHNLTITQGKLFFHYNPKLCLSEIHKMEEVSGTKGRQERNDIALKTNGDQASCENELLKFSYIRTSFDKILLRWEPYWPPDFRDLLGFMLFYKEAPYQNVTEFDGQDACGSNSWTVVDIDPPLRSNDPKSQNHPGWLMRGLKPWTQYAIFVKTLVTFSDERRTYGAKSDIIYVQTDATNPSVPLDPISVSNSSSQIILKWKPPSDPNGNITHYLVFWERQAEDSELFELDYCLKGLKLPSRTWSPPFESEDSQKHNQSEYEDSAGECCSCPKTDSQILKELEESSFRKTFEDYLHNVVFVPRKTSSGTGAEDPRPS
Insulin receptor (Homo sapiens), sequence (P06213 763-1382 limits assumed): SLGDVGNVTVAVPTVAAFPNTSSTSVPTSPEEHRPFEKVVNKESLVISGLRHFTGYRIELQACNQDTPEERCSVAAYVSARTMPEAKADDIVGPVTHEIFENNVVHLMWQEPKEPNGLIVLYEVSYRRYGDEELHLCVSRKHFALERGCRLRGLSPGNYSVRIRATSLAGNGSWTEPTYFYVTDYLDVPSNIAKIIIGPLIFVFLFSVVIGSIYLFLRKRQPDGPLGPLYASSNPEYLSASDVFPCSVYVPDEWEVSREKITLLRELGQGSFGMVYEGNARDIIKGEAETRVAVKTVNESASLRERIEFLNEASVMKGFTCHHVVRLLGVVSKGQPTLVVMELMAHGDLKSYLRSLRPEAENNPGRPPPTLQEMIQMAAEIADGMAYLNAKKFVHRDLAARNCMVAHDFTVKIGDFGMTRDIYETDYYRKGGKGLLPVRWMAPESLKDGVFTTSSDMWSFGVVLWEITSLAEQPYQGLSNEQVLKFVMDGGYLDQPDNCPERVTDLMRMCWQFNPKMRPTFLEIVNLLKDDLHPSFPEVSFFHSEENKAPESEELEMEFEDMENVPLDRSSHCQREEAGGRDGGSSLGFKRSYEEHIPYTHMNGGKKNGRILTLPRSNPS
Vascular endothelial growth factor receptor 3 (Homo sapiens), sequence (P35916 whole entry): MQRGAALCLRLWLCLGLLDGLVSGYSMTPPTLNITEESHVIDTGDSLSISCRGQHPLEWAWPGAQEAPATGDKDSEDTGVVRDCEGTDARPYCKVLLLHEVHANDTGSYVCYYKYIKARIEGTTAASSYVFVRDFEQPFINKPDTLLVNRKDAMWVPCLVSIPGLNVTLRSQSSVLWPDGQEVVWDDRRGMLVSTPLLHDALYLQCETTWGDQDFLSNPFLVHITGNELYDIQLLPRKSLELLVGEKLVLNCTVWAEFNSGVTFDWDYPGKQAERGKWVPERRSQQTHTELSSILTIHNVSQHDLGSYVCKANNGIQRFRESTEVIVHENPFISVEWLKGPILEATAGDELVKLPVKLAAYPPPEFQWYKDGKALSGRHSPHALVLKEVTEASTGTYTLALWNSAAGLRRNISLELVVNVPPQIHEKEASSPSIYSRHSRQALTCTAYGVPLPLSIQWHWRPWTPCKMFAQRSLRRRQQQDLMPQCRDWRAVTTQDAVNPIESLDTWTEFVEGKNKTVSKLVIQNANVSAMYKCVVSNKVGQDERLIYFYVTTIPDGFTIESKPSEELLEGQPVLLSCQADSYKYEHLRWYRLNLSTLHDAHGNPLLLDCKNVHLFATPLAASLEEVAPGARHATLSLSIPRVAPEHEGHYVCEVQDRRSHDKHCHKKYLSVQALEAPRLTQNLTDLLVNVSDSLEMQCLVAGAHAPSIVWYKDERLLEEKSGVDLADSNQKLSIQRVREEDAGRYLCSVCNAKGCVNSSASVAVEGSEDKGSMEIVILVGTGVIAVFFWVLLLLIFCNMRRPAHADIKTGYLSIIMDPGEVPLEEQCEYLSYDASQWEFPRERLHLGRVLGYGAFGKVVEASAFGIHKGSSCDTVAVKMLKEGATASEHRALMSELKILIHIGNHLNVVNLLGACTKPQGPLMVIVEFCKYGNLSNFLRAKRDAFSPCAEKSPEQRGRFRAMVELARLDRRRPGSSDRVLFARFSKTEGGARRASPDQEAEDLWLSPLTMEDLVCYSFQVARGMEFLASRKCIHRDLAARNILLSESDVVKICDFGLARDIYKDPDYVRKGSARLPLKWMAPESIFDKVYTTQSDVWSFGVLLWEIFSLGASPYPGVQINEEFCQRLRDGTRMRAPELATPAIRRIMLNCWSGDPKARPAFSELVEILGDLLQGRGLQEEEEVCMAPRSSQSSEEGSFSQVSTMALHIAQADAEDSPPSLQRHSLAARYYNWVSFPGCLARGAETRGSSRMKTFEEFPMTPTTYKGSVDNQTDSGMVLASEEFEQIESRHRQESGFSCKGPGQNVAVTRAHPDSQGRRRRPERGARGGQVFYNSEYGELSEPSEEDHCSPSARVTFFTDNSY
Tyrosine-protein kinase HCK (Homo sapiens), sequence (P08631 2-526 limits assumed): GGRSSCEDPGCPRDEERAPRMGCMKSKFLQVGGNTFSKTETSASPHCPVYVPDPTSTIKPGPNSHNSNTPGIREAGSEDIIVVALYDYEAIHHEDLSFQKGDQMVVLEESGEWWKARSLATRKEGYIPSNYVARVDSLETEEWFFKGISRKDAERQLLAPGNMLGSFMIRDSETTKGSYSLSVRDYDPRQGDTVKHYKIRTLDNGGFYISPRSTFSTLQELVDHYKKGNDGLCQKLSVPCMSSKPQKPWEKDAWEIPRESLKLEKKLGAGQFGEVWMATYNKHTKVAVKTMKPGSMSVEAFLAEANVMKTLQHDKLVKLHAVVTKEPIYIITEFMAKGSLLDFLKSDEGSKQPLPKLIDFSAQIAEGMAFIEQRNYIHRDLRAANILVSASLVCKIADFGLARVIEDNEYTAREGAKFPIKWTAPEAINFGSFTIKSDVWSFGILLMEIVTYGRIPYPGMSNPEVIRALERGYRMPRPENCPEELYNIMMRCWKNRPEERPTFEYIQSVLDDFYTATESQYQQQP
Tyrosine-protein kinase Fyn (Homo sapiens), sequence (P06241 2-537 limits assumed): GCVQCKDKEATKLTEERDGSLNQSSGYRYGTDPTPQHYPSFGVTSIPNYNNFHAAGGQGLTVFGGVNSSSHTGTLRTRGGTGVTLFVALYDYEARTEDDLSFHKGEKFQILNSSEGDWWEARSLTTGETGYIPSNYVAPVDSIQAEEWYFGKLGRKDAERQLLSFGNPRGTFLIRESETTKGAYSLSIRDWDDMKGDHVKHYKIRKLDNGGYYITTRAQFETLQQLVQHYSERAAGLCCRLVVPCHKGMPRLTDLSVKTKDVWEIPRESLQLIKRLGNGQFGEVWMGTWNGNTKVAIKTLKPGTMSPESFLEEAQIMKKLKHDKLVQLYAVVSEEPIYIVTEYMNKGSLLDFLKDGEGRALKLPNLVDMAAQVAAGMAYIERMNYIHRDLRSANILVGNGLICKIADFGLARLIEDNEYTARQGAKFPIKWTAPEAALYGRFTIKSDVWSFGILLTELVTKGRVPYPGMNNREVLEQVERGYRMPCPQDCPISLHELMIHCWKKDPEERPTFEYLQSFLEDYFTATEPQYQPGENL
Insulin receptor-related protein (Homo sapiens), sequence (P14616 27-742 limits assumed): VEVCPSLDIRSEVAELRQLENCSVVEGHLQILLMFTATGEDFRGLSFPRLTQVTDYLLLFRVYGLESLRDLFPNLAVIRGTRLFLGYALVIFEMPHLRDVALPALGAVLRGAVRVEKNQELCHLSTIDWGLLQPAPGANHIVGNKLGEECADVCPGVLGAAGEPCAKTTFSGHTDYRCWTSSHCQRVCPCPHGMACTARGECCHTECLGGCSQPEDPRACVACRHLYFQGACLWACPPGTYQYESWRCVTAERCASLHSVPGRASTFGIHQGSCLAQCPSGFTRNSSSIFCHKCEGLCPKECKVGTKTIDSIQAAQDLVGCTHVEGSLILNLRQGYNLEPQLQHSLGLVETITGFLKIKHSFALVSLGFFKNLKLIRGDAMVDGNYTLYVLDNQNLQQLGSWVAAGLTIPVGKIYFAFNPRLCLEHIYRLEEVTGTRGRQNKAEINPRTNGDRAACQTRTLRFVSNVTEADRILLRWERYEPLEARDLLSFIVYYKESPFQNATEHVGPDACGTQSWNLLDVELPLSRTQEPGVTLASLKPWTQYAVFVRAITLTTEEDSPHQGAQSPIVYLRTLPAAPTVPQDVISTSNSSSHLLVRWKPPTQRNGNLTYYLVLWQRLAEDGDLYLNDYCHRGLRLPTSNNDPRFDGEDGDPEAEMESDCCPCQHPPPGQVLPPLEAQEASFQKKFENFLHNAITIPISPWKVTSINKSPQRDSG
Insulin receptor-related protein (Homo sapiens), sequence (P14616 747-1297 limits assumed): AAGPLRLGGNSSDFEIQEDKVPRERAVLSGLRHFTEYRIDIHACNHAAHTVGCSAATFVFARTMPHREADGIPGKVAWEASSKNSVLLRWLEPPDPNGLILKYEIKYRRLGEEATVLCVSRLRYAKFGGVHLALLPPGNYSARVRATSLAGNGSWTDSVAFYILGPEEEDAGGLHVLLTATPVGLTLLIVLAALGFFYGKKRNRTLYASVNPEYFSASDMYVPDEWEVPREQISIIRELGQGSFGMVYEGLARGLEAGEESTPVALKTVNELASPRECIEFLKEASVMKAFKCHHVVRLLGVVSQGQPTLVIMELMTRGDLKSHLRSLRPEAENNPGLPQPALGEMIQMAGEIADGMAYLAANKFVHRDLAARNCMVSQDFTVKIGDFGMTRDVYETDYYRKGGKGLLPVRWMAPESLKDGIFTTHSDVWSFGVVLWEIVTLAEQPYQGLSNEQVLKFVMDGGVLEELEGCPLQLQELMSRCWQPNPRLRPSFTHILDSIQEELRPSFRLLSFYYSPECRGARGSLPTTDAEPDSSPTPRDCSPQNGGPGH

Regarding `NC(=O)Cc1ccccc1Oc1nccc(-c2c(-c3ccc(F)cc3)ncn2C2CCNCC2)n1`, the inhibition was 1.22% in [1]; 3.44% in test [2]; 2.54% in test [3]; 5.28% in test [4]; 1.28% in [5]; 1.36% in [6]. Moreover, the inhibition is -0.28% in test [7]; 0.18% in test [8]; 1.47% in test [9]; 2.4% in [10]; 2.13% in [11]; 2.65% in test [12]. Further, the inhibition in test [13] worked out at 5.75%; in test [14] it was 3.37%; in test [15], 3.6%; in [16], 5.96%; in test [17], 6.34%; in test [18] it was 0.84%. Further, the inhibition stood at 1.69% in [19] and 1.33% in test [20].

Consider `COc1ccc(C2=C(N3CCc4ccccc43)C(=O)NC2=O)cc1`, for which the inhibition in [1] was determined as 7.64%; in test [2] it was 4.84%; in test [3], 4.9%; in test [4] it was 9.59%; in [5], 3.5%; in test [6], 1.33%. Also, the inhibition in test [7] was 3.21%; in test [8], 2.49%; in [9], 4.23%; in test [10] it was 2.77%; in test [11], 4.68%; in test [12], 8.17%. Also, the inhibition in test [13] worked out at 9.54%; in test [14], 4.43%; in [15], 6.19%; in test [16], 4.83%; in test [17], 8.59%; in test [18] it was 2.42%. The inhibition in test [19] stood at 1.91%; in test [20], 1.76%.

Take `CS(=O)(=O)CCNCc1cc(-c2cc3c(Nc4ccc(OCc5cccc(F)c5)c(Cl)c4)ncnc3s2)cs1`: the inhibition in test [1] came out at 8.5%; in [2] it was 6.1%; in [3], 8.12%; in test [4], 9.23%; in test [5], 5.05%; in [6], 1.58%. Besides, the inhibition in test [7] was -1.31%; in test [8] it was 7.21%; in test [9], 7.82%; in test [10], 0.55%; in test [11], 2.71%; in test [12], 6.52%. Further, the inhibition was 7.87% in test [13]; 5.7% in test [14]; 4.5% in test [15]; 11.5% in test [16]; 4.74% in test [17]; 1.69% in [18]. In addition, the inhibition in test [19] turned out to be 2.82%; in [20], 1.89%.

In the case of `CN(c1ccc(NC(=O)Nc2c(Cl)cccc2Cl)cc1)c1ccnc(Nc2cccc(CS(C)(=O)=O)c2)n1`, the inhibition is -6.03% in [1]; 0.57% in test [2]; 0.37% in [3]; 3.9% in [4]; 28.8% in test [5]; 23% in [6]. The inhibition amounted to 41.7% in test [7]; 92.1% in test [8]; 96.2% in test [9]; 2.74% in [10]; 12.4% in test [11]; 22.5% in [12]. For the same compound, the inhibition was 48.9% in test [13]; 5.47% in test [14]; 4.63% in test [15]; 1.49% in [16]; 3.45% in test [17]; 2.73% in test [18]. For the same compound, the inhibition in [19] worked out at 4.71%; in test [20], 54.1%.

Regarding `COc1ccc(-c2ccc3c(NC(=O)C4CC4)n[nH]c3n2)cc1`, the inhibition is 3.42% in test [1]; 3.2% in [2]; 0.74% in test [3]; 5.12% in test [4]; 5.49% in test [5]; 1.77% in [6]. Moreover, the inhibition in test [7] is 1.31%; in test [8] it was 1.02%; in test [9] it was 1.62%; in test [10] it was 1.9%; in [11], 4%; in [12], -0.93%. Moreover, the inhibition in test [13] stood at 5.16%; in [14], 1.17%; in test [15], 0.43%; in test [16], 1.07%; in test [17], 3.1%; in test [18], 0.55%. For the same compound, the inhibition was determined as 0.43% in [19] and 0.61% in [20].
